The results in this text go back to PubChem BioAssay (NCATS).

“And” between values parts separate entries of the source, which are not always exact repeats. Equal entries are not always repeated. Values without a mark were called inactive. Inconclusive results are not listed. The source made the active and inactive calls. The call rests on the fitted dose curve; in most records, active means well fitted curve in the direction sought with a large enough effect; inconclusive means small, poorly fitted or top-dose-only effect, or another doubt; inactive means no such curve, though single readings can be large; an effect the other way counts as inactive or inconclusive.

Assay [1] can be described thus: Primary qHTS for inhibitors of nuclear receptor binding SET domain protein 2 (NSD2) in an RCH-ACV wild type WT cells (2C) (AID 1645877). Further: nearly all actives have a fitted effect of over 70% in size. Further: potency means the concentration at half of the fitted maximal effect.
Assay [2] deals with Glutathione peroxidase 1 (Homo sapiens) (UniProt P07203). The experiment in a line: Primary qHTS Assay for Inhibitors of Recombinant Selenoprotein Glutathione Peroxidase 1 (GPX1) (AID 1845191). Further: nearly all actives have a fitted effect of over 65% in size. Further: potency means the concentration at half of the fitted maximal effect. On activity, negative = inhibition: on the % scale 0 is the no-effect control and ±100 the full control effect. In a few lines: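 Recombinant GPX1 (10 nM final) was preincubated with compound for 30 min at room temperature, then reacted with 1 mM GSH, 0.5 mM CHP, 0.5 mM NADPH and 100 nM glutathione reductase; NADPH fluorescence (340/450 nm) was read at 0 and 15 min.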

Assay [3] has as its target Luciferin 4-monooxygenase (Photinus pyralis) (UniProt P08659). The experiment in a line: Primary firefly luciferase (FLuc) qHTS assay for identification of artifact compounds. (AID 1845220). Further: nearly all actives have a fitted effect of over 60% in size.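 On activity change, negative = inhibition: series mostly up to about 54 µM; plate controls were DMSO vehicle for no effect and no enzyme for full effect.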 In a few lines:
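qHTS, 15 min compound preincubation with substrate (10 uM luciferin, 10 uM ATP) at RT, then 10 nM FLuc; 5 min; luminescence; % inhibition vs no-enzyme/DMSO controls, 4-parameter Hill fit.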
A general note: qHTS replaces the single test concentration by a dilution series.

A short description of assay [4]: Primary fluorescence-based thiol-reactive (MSTI) qHTS assay for identification of artifact compounds. (AID 1845221). Further: nearly all actives have a fitted effect of over 65% in size. Further: potency means the concentration at half of the fitted maximal effect. The procedure, abridged:
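qHTS titration of compound; 4 uM MSTI, PBS pH 7.4, 2% DMSO; 1 h RT, dark; fluorescence 525/598 nm; normalized to Acetyl-MSTI and MSTI; 4-parameter Hill fit.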

The subject of assay [5] is Nanoluciferase (engineered Oplophorus gracilirostris luciferase). The experiment in a line: Primary Nanoluciferase (NLuc) qHTS assay for identification of artifact compounds. (AID 1845222).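 Further: series mostly up to about 54 µM; 0% = DMSO and -100% = no enzyme.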 In a few lines:
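Luminescence read-out of secreted NLuc in S16 cell conditioned medium (1:55); compounds tested with 15 min RT preincubation, then Nano-Glo substrate 1:100, 5 min. % inhibition vs no-enzyme and DMSO controls, 4-parameter Hill fit.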

Assay [6] can be described thus: Primary redox qHTS assay for identification of artifact compounds. (AID 1845223).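 Further: 0% = DMSO and 100% = reference compound.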 In a few lines:
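Amplex Red (25 uM) and HRP (250 mU/mL) in HBSS, with compounds for 15 min, then 250 uM DTT for 30 min, room temperature, dark. Fluorescence 525/598 nm read; normalized to DMSO and 10 uM DA3003; Hill fit.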

Assay [7] concerns the target Phospholipid hydroperoxide glutathione peroxidase GPX4 (Homo sapiens) (UniProt P36969). Kind of assay: Primary qHTS Assay for Inhibitors of Recombinant Selenoprotein Glutathione Peroxidase 4 (GPX4) (AID 1845192). Further: series mostly up to about 50 µM; on the % scale 0 is the no-effect control and ±100 the full control effect; nearly all actives have a fitted effect of over 65% in size. The procedure, abridged: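 GR-coupled readout: 100 nM GR, 1 mM GSH, 0.5 mM NADPH; NADPH fluorescence (ex 340/em 450 nm) read at t=0 and after 15 min RT. GPX4 200 nM, preincubated 30 min with compound; substrate 0.5 mM CHP.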

Glutathione peroxidase 1 (Homo sapiens), sequence (P07203 whole entry, looked up): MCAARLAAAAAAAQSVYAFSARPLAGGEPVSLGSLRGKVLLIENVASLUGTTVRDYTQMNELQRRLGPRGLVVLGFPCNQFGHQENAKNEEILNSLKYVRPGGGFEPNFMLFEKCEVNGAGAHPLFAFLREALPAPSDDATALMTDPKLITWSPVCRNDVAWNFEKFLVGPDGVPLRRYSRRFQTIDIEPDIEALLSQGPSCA
Phospholipid hydroperoxide glutathione peroxidase GPX4 (Homo sapiens), sequence (P36969 whole entry, looked up): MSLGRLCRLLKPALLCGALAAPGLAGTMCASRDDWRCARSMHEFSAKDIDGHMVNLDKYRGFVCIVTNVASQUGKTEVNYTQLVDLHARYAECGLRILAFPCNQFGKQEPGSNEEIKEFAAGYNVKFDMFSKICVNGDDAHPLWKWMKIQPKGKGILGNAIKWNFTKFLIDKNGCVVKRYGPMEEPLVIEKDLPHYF

As to `CO[C@@H](C)Cn1c(=O)n(C)c2cnc3ccc(-c4cncc(C(C)(C)O)c4)cc3c21`, in assay [1], the Potency is 166 nM (active). Moreover, the Potency result in assay [2], in assay [3], in assay [4], in assay [5] and in assay [6] was “inactive” in each case.

As for `Cc1cc(NC(=O)Nc2ccc(F)c(F)c2)n(-c2ccccc2)n1`, the Potency result in assay [1], in assay [2], in assay [7], in assay [5] and in assay [6] was “inactive” throughout.

With `COc1ccc(CC2C(=O)NC(C)C(=O)N(C)C3Cc4ccc(cc4)Oc4cc(ccc4OC4OC(CO)C(O)C(O)C4O)CC(C(=O)NC(C)C(=O)NC(C)C(=O)N2C)N(C)C3=O)cc1` (centres undefined), the Potency in assay [1] was 9.7 nM (active). Further, the Potency entry in assay [2] is “inactive”. Further, the activity change, negative = inhibition in assay [3] was -7.7% [at 11.6 µM]. For the same molecule, the activity, negative = inhibition in assay [5] was -5.37% [at 11.6 µM].

As to `FC(F)(F)c1ccc(Nc2nc(-c3c(C(F)(F)F)nc4ccccn34)cs2)cc1`, in assay [1], the Potency is 372 nM (active). Further, the Potency result in assay [2], in assay [3], in assay [4], in assay [5] and in assay [6] was “inactive” in each case.

On to `O=C(NCc1ccccn1)Nc1nnc(-c2ccco2)o1`, for which the Potency result in assay [1], in assay [2], in assay [3], in assay [4], in assay [5] and in assay [6] was “inactive” throughout.

As to `CC(Cc1cc2c(c(C(N)=O)c1)N(CCCO)CC2)NCCOc1ccccc1OCC(F)(F)F` (centres undefined), the Potency entry in assay [1], in assay [2], in assay [3], in assay [5] and in assay [6] was “inactive” in each case.

Consider `CC(C)(C)C(=O)CN1C(=O)[C@H](NC(=O)Nc2cccc(C(=O)O)c2)CN(C2CCCCC2)c2ccccc21`, for which the Potency entry in assay [1], in assay [2], in assay [3], in assay [4], in assay [5] and in assay [6] was “inactive” throughout.

On to `C=C[C@]1(C)C[C@H](O)[C@@H]2[C@H](OC(=O)[C@@H]2C)C1/C(C)=C/O[C@@H]1O[C@H](CO)[C@@H](O)[C@H](O)[C@H]1O` (some centres undefined), for which the Potency result in assay [1], in assay [2], in assay [3], in assay [5] and in assay [6] was “inactive” each time.

In the case of `C=C(C)C1CCC(C)C12CC(O)C1(C)OC1C2OC(=O)C(N)CCC(=O)O` (centres undefined), the Potency entry in assay [1], in assay [2], in assay [3], in assay [4], in assay [5] and in assay [6] was “inactive” throughout.

As for `C/C=C/C=C/C(O)=C1\C(O)=C(C)C(=O)[C@@]2(C)OC(=O)[C@@](C)(NC(=O)/C=C/C(=O)O)[C@@H]12`, the Potency result in assay [1], in assay [2], in assay [7], in assay [5] and in assay [6] was “inactive” in each case.

On to `CC(C)(C)c1cc(Br)cc([C@H](CC(=O)O)NC(=O)CNC(=O)c2cc(O)cc(NC3=NCC(O)CN3)c2)c1` (some centres undefined), for which the Potency result in assay [1], in assay [2], in assay [3], in assay [4], in assay [5] and in assay [6] was “inactive” each time.

Take `O=C(/C=C\n1cnc(-c2cc(C(F)(F)F)cc(C(F)(F)F)c2)n1)N1CC(F)(F)C1`: in assay [1], the Potency is 833 nM (active). Further, the Potency entry in assay [2], in assay [3], in assay [4], in assay [5] and in assay [6] was “inactive” throughout.

Regarding `C=CC/C=C\C/C=C\CCCCCCCc1cccc(O)c1C(=O)O`, the Potency result in assay [1], in assay [2], in assay [3] and in assay [5] was “inactive” throughout.

For `CC(=O)OC1CC2C3(C)CCC(OC(=O)CC(=O)O)C(C)(C)C3CCC2(C)C2(C)CCC(C3(C)CCC(=O)O3)C12` (centres undefined), the Potency entry in assay [1], in assay [2], in assay [3], in assay [4], in assay [5] and in assay [6] was “inactive” each time.

`CCC(O)(C(=O)OCc1ccccc1NC(=O)CCC(=O)O)C(C)O` (centres undefined): the Potency entry in assay [1], in assay [2], in assay [3], in assay [4], in assay [5] and in assay [6] was “inactive” in each case.

Consider `COc1cc(Nc2nc3c(s2)CCCC3c2ccc(F)cc2)ccc1-n1cnc(C)c1` (centres undefined), for which the Potency in assay [1] is 10300 nM (active); in assay [4], 11.9 µM (active). The Potency entry in assay [2], in assay [3], in assay [5] and in assay [6] was “inactive” each time.

Turning to `Cc1ccc(-c2ccc3ncc4c(c3n2)n(C2CCN(C(=O)[C@H](C)O)CC2)c(=O)n4C)cn1`, the Potency in assay [1] was 74.2 nM (active); in assay [2], 22.7 µM (active). The Potency entry in assay [3], in assay [4], in assay [5] and in assay [6] was “inactive” in each case.

For `O=C(Nc1ccc(S(=O)(=O)Nc2ccccc2Cl)c(Cl)c1)c1ccccn1`, the Potency result in assay [1], in assay [2], in assay [3], in assay [4], in assay [5] and in assay [6] was “inactive” throughout.

On to `C=CC1(C)CC(OC(=O)/C(C)=C\COC(C)=O)C(C(=C)C(=O)O)C(O)C1C(=C)CO` (centres undefined), for which the Potency result in assay [1], in assay [2], in assay [3], in assay [4], in assay [5] and in assay [6] was “inactive” each time.

As to `CNC(=S)NS(=O)(=O)c1cc(CCNC(=O)c2cc(Cl)ccc2OC)ccc1OC`, the Potency entry in assay [1], in assay [3], in assay [4] and in assay [6] was “inactive” in each case. Also, the Potency in assay [2] is 12.8 µM (active).

Consider `Cn1cc(-c2ccc3nnc(Sc4ccc5nn(C)cc5c4)n3n2)cn1`, for which the Potency result in assay [1], in assay [2], in assay [3], in assay [4], in assay [5] and in assay [6] was “inactive” each time.

With `C#CC[C@H](c1nc2cc(Cl)ccc2c(=O)n1Nc1ccccc1)N(CCCN)C(=O)c1cccc(Cl)c1F`, the Potency in assay [1] was 332 nM (active). Moreover, the Potency result in assay [2], in assay [3], in assay [4], in assay [5] and in assay [6] was “inactive” throughout.

On to `Nc1ccc(/C=C/C(=O)NCc2cc3cc(-c4ccc(C(=O)N5CCC(F)(F)CC5)cc4)cc(-c4ccc(F)cc4)c3o2)cn1`, for which, in assay [1], the Potency was 332 nM (active) and 206 nM (active). Moreover, the Potency entry in assay [2], in assay [3], in assay [5] and in assay [6] was “inactive” each time.

As for `CCNC(=O)C1OC(n2cnc3c(N)nc(NCCc4ccc(CCC(=O)O)cc4)nc32)C(O)C1O` (centres undefined), the Potency result in assay [1], in assay [2], in assay [3], in assay [4], in assay [5] and in assay [6] was “inactive” each time.
